“And” between values parts separate entries of the source, which are not always exact repeats. Identical values can stand only once. Results filed as inconclusive are left out. The source made the active and inactive calls. Calls come from the whole dose curve; as a rule, active = well fitted inhibition curve with a large enough effect; inconclusive = small, poorly fitted or top-dose-only effect; inactive = flat fitted curve, though single readings scatter.

One test relates to PC15. As to the kind of experiment: qHTS profiling for inhibitors of Plasmodium falciparum proliferation (AID 504749). The following applies: P. falciparum in erythrocytes, SYBR Green DNA, 72 h; series mostly up to 28.7 µM. An outline of the steps:
(§1)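 P. falciparum-infected erythrocytes (0.3% parasitemia, 2.5% hematocrit final) were exposed to compounds for 72 h at 37 C in 5% CO2, then lysed with SYBR Green buffer overnight at room temperature; parasite DNA fluorescence was normalized to artemisinin and DMSO controls.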

The next test relates to PC26. Described as above. The following applies: P. falciparum in erythrocytes, SYBR Green DNA, 72 h; series mostly up to 28.7 µM. The method in brief:
as §1

In a further test the test system is PC49. Described as above. The following applies: P. falciparum in erythrocytes, SYBR Green DNA, 72 h; series mostly up to 28.7 µM. The method in brief: as §1
The subject of a further test is SC27B. The test is described as above. Conditions: P. falciparum in erythrocytes, SYBR Green DNA, 72 h; series mostly up to 28.7 µM. The method in brief: as §1
The next test concerns TAB113. Described as above. The following applies: P. falciparum in erythrocytes, SYBR Green DNA, 72 h; series mostly up to 28.7 µM. The method in brief:
as §1

A further test relates to TAB165. Described as above. The following applies: P. falciparum in erythrocytes, SYBR Green DNA, 72 h; series mostly up to 28.7 µM. The method in brief: as §1
A further test relates to W2. The test is described as above. Conditions: P. falciparum in erythrocytes, SYBR Green DNA, 72 h; series mostly up to 28.7 µM. The method in brief:
as §1

Another test concerns HEK293. As to the kind of experiment: Cytotoxic Profiling of Annotated Libraries Using Quantitative High-Throughput Screening (AID 1296008). The following applies: Five cell lines viability, CellTiter-Glo ATP luminescence, 48-72 h; max response: active compounds read low. An outline of the steps:
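Compounds were pin-transferred onto cells and incubated 48 or 72 hr at 37 degree Celsius, 95% humidity. CellTiter-Glo was added, plates sat 10 min at room temperature, then ATP-coupled luminescence was imaged as the viability read-out.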

Another test deals with TAB109. As to the kind of experiment: qHTS profiling for inhibitors of Plasmodium falciparum proliferation (AID 504749). Conditions: P. falciparum in erythrocytes, SYBR Green DNA, 72 h; series mostly up to 28.7 µM. The method in brief: as §1
(In qHTS, concentration-response curves come from the screen itself.)
Note: nearly all actives have a fitted effect of over 60% in size.
Potency is the fitted concentration of half-maximal effect.

On to `COc1c(N2C[C@@H]3CCCN[C@H]3C2)c(F)cc2c(=O)c(C(=O)O)cn(C3CC3)c12`, for which the Potency result in the test with PC15, in the test with PC26, in the test on PC49, with SC27B, in the test with TAB113 and in the test on TAB165 was “inactive” throughout. The Potency result in the test on W2 was “inactive”.

In the case of `O=C(CCCCCCNC(=O)c1cnc(N(c2ccccc2)c2ccccc2)nc1)NO`, in the test with HEK293, the Potency was 13.2 µM (active) and 7.31 µM (active).

Consider `Cc1cc(Nc2cc(N3CCN(C)CC3)nc(Sc3ccc(NC(=O)C4CC4)cc3)n2)n[nH]1`, for which, in the test with HEK293, the Potency was 7.43 µM (active) and 7.31 µM (active).

`c1nc2nc(Nc3ccc(N4CCOCC4)cc3)nc(NC3CCCCC3)c2[nH]1`: the Potency in the test with HEK293 is 935 nM (active) and 252 nM (active).

On to `COc1ccc(C(=O)CC2(O)C(=O)Nc3c(Cl)ccc(Cl)c32)cc1` (configuration not stated), for which the Potency in the test with HEK293 is 2.64 µM (active).

For the compound `CC(C)c1noc(N2CCC(COc3ccc(-c4ccc(S(C)(=O)=O)cc4)nc3)CC2)n1`, in the test on HEK293, the Potency is 7.43 µM (active) and 8.2 µM (active).

`COc1ccc(OC)c(-c2nnc3ccc(-c4ccc(OC)c(O[C@@H]5CCOC5)c4)nn23)c1`: the Potency in the test on HEK293 is 8.33 µM (active).

On to `Cc1cc(Nc2cc(CN3CCOCC3)c3nc(C)c(Cc4ccc(Cl)cc4F)n3n2)n[nH]1`, for which the Potency in the test with HEK293 is 11.8 µM (active) and 16.4 µM (active).

With `COc1cc2ncn(-c3cc(OCc4ccccc4C(F)(F)F)c(C(N)=O)s3)c2cc1OC`, the Potency in the test with HEK293 was 0.469 µM (active).

As for `C[C@@H](Oc1cc(-n2cnc3ccc(CN4CCN(C)CC4)cc32)sc1C(N)=O)c1ccccc1C(F)(F)F`, the Potency in the test on HEK293 is 0.0332 µM (active).

On to `CC(=O)Nc1sc2c(c1-c1nc3ccccc3s1)CNC2`, for which the Potency in the test with HEK293 was 11.8 µM (active).

On to `Nc1ccn([C@@H]2O[C@H](CO)[C@H](O)C2(F)F)c(=O)n1`, for which the Potency was 4.78 µM (active) with PC26; 0.708 µM (active) in the test on PC49; 3.98 µM (active) with SC27B; 5.01 µM (active) in the test with TAB109; 3.98 µM (active) in the test with TAB113; 3.98 µM (active) in the test with TAB165. For the same compound, the Potency in the test on W2 is 0.19 µM (active).

`Nc1ccc(S(=O)(=O)Nc2ncccn2)cc1`: the Potency result with PC15, in the test on PC26, in the test on PC49, with SC27B, with TAB109 and with TAB113 was “inactive” each time. Also, the Potency result in the test on TAB165 and with W2 was “inactive” throughout.

As to `Nc1ccn([C@@H]2CS[C@H](CO)O2)c(=O)n1`, the Potency entry in the test with PC15, in the test with PC26, in the test with PC49, with SC27B, in the test with TAB109 and in the test on TAB113 was “inactive” throughout. The Potency entry with TAB165 and in the test on W2 was “inactive” each time.

Regarding `O=C(O)CO.[NH2-].[NH2-].[Pt+2]`, the Potency result in the test with PC15, in the test with PC26, with PC49, in the test on SC27B, with TAB109 and in the test on TAB113 was “inactive” in each case. The Potency entry in the test on TAB165 and with W2 was “inactive” each time.

For the compound `O=C(Nc1nc2cccc(-c3ccc(CN4CCS(=O)(=O)CC4)cc3)n2n1)C1CC1`, the Potency in the test with HEK293 is 10.5 µM (active) and 10.3 µM (active).

Turning to `CCCCOc1c(C(=O)c2c(F)cc(C)cc2F)cnc2n[nH]cc12`, the Potency in the test with HEK293 is 14.8 µM (active) and 2.59 µM (active).

Regarding `CNC(=O)c1c(F)cccc1Nc1nc(Nc2cc3c(cc2OC)CCN3C(=O)CN(C)C)nc2[nH]ccc12`, in the test on HEK293, the Potency is 4.18 µM (active) and 13 µM (active).

Take `C[C@@H]1COC(Nc2ccc3ncnc(Nc4ccc(OCc5nccs5)c(Cl)c4)c3c2)=N1`: the Potency with HEK293 was 8.33 µM (active) and 16.4 µM (active).

The record behind these values is PubChem BioAssay (NCATS).
